From PubChem
The list is not random: actives were taken first. Their share in the collection is about 10%.
JMJD2A Tudor inh: qHTS Assay for Inhibitors of JMJD2A-Tudor Domain; hit rate 4.4% among 390,000; Potency, µM (titrated, usually from 114 µM), inactives show at the highest dose activity change, negative = inhibition, usual class: inhibitors; AlphaScreen JMJD2A-Tudor / H3K4me3 peptide binding; Lysine-specific demethylase 4A (Homo sapiens), O75164; AID 504339, 2011; also: potency is read from the fitted curve at half-maximal effect; % is scaled to controls: 0 for no effect and ±100 for the full control effect; nearly all actives have a fitted effect of over 50% in size
G9a inh: qHTS Assay for Inhibitors of Histone Lysine Methyltransferase G9a | AID 504332, 2011 | Histone-lysine N-methyltransferase EHMT2 (Homo sapiens), Q96KQ7 | G9a H3K9 monomethylation, AlphaScreen, 2 h | Potency, µM (titrated, usually from 102 µM), inactives show at the top dose activity, negative = inhibition, hits mostly inhibitors | hit rate 8.8% among 350,000; also: potency is read from the fitted curve at half-maximal effect; % is scaled to controls: 0 for no effect and ±100 for the full control effect; nearly all actives have a fitted effect of over 75% in size
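Quantitative HTS format: methyltransferase activity on a biotin-tagged H3K9 peptide is measured by AlphaScreen, using a rabbit anti-monomethyl-H3K9 antibody with streptavidin donor and anti-IgG acceptor beads. Final levels are 20 nM enzyme, 500 nM peptide, 20 uM SAM; 2 h RT.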
HP1b chromo inh: HTS for Inhibitors of HP1-beta Chromodomain Interactions with Methylated Histone Tails. hit rate 0.56% among 390,000. Chromobox protein homolog 1 (Homo sapiens), P83916. AlphaScreen HP1-beta / biotin-H3K9me3 peptide binding. Potency, µM (titrated, usually from 114 µM), for the others: at the highest dose activity change, negative = inhibition, actives largely listed as inhibitors; also: potency is read from the fitted curve at half-maximal effect; nearly all actives have a fitted effect of over 70% in size
Target sequence (P83916 whole entry, looked up): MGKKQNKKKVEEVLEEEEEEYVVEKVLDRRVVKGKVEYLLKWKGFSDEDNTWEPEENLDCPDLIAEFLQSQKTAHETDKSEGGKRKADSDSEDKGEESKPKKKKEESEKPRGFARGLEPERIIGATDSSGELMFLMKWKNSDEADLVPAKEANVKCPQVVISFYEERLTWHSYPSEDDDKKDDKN
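AlphaScreen: HP1-beta (50 nM) preformed 30 min with biotin-H3(1-18)K9me3 peptide (50 nM) in PBS pH 7.4, 0.01% Tween-20. Compound added for 30 min at RT, then streptavidin donor/nickel chelate acceptor beads (10 ug/mL) for 30 min.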
Six1-Eya2 inh: qHTS Assay for Inhibitors of the Six1/Eya2 Interaction; Homeobox protein SIX1 (Homo sapiens) + Protein phosphatase EYA2 (Homo sapiens), …; AlphaScreen GST-Six1/His-Eya2 binding, biochemical; hits give low values; activity change, % (test concentration not listed); hit rate 0.56% among 360,000; in the data active = activity change below about -65%; inconclusive = mostly about -30% to -63%; also: % is scaled to controls: 0 for no effect and ±100 for the full control effect
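AlphaScreen luminescence read after one hour at 37 °C in darkness. Pin-transferred compounds met GST-Six1 and His-Eya2 protein (5X stock 250 nM/500 nM) plus glutathione donor and Ni-chelate acceptor beads (5X, 50 ug/mL).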
BAZ2B inh: qHTS Assay for Inhibitors of BAZ2B. Bromodomain adjacent to zinc finger domain protein 2B (Homo sapiens), Q9UIF8. AlphaScreen BAZ2B-H3K14Ac peptide displacement. Potency, µM (highest dose often 114 µM), for the others: at the top dose activity change, negative = inhibition, hits mostly inhibitors. hit rate 4.4% among 360,000. AID 504333, 2011; also: potency is read from the fitted curve at half-maximal effect; % is scaled to controls: 0 for no effect and ±100 for the full control effect; nearly all actives have a fitted effect of over 60% in size
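Compounds, titrated to a top concentration of 110 uM, were incubated 30 min at room temperature with preformed BAZ2B/acetyl-K14 H3 peptide complex (50 nM each). Proximity signal was measured by AlphaScreen after 20 min with beads.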
CtBP-E1A inh: qHTS Assay for Inhibitors of the CtBP/E1A Interaction; CtBP / adenovirus E1A interaction (AlphaScreen); AlphaScreen GST-E1A/His-CtBP binding, 1536-well; hits give low values; activity change, % (concentration not given with the values); hit rate 0.49% among 340,000; AID 651724, 2012; in the data active = activity change below about -65%; inconclusive = mostly about -30% to -63%; also: % is scaled to controls: 0 for no effect and ±100 for the full control effect
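Steps: dispense buffer (Tris pH 8.0, NaCl 300 mM, TCEP 1 mM, BSA, Tween 20); add 5X protein mix (GST-E1A, His-CtBP, 125 nM each); pin 23 nL compound; 2 h at 37 °C, dark; add 5X beads (50 ug/mL); 1 h; read.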
The depositor's hits bear a star; ? = inconclusive; . = no result shown; ! = a repeat was not active; [ ] = dose if it differs, or a comment. Unless noted, calls follow the shape of the dose curve; as a rule, active = well fitted inhibition curve with a large enough effect; inconclusive = small, poorly fitted or top-dose-only effect; inactive = no such curve, though single readings can be large or run the other way.

SMILES	JMJD2A Tudor inh	G9a inh	HP1b chromo inh	Six1-Eya2 inh	BAZ2B inh	CtBP-E1A inh
CC1CCc2c(C(=O)Nc3cccc(-c4nn[nH]n4)c3)csc2C1 (stereo not given)	-26%	50µM*	19%	-8	-28%	-19
CCN1CCN(C(=O)c2ccc3c(c2)N(Cc2cc(C)ccc2C)C(=O)c2ccccc2S3(=O)=O)CC1	-29%	-8%[59 µM]	12%	.	?	.
COc1ccc(OC)c(NC(=O)CS(=O)(=O)c2cn(CC(=O)N3CCOCC3)c3ccccc23)c1	-5%	-50%	-1%	5	-1%	-1
O=C(CCCn1c(=O)[nH]c2ccccc2c1=O)NC1CCCCCC1	-9%	2%[59 µM]	25%	9	-1%	7
CCN(CC)S(=O)(=O)c1cccc(NC(=O)CNC2CCCCCC2)c1	50µM*	35µM*	2%	5	79µM*	.
COc1ccc(C2/C(=C(/O)c3ccc4c(c3)CC(C)O4)C(=O)C(=O)N2CCCn2ccnc2)cc1 (stereo not given)	?	?	5%	-2	?	-2
CC(C)C[C@H](NC(=O)c1nc[nH]c1C(=O)N[C@@H](CC(C)C)C(=O)OCc1ccccc1)C(=O)OCc1ccccc1	-24%	.	42%	6	-2%	-27
CCCCc1nnc2c(N(C)S(=O)(=O)c3ccccc3)nc3ccccc3n12	-7%	71µM*	9%	3	-7%	-2
